# Data reported in PubChem BioAssay (NCI).
# About 83,000 compounds went through this panel and 20% of them were active in at least one assay; those are over-represented in the sample as a whole.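 Assay: single dose, 48 h. Readout: percent growth (0 = no net growth; negative = cell death). Active: <10.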 A number with no mark means an inactive call. Activity calls are given as the source filed them.
# Experiments:
# Test in all cases: NCI-60 one-dose screen, 48 h (100 = growth as untreated, 0 = no growth, -100 = all killed)
# SK-MEL-2 melanoma = details: 10 µM unless noted
# EKVX NSCLC = details: 10 µM unless noted
# SN12C renal = details: 10 µM unless noted
# UO-31 renal = details: 10 µM unless noted
# TK-10 renal = details: 10 µM unless noted
# ACHN renal = details: 10 µM unless noted
# CAKI-1 renal = details: 10 µM unless noted
# CCRF-CEM leukemia = details: 10 µM unless noted
# MOLT-4 leukemia = details: 10 µM unless noted
# SR leukemia = details: 10 µM unless noted
# RPMI-8226 leukemia = details: 10 µM
# OVCAR-8 ovarian = details: 10 µM unless noted
# OVCAR-5 ovarian = details: 10 µM unless noted
# OVCAR-4 ovarian = details: 10 µM unless noted
# IGROV1 ovarian = details: 10 µM unless noted
# HS 578T breast = details: 10 µM unless noted
# NCI/ADR-RES ovarian = details: 10 µM unless noted
# OVCAR-3 ovarian = details: 10 µM unless noted
SMILES,growth (SK-MEL-2 melanoma),growth (EKVX NSCLC),growth (SN12C renal),growth (UO-31 renal),growth (TK-10 renal),growth (ACHN renal),growth (CAKI-1 renal),growth (CCRF-CEM leukemia),growth (MOLT-4 leukemia),growth (SR leukemia),growth (RPMI-8226 leukemia),growth (OVCAR-8 ovarian),growth (OVCAR-5 ovarian),growth (OVCAR-4 ovarian),growth (IGROV1 ovarian),growth (HS 578T breast),growth (NCI/ADR-RES ovarian),growth (OVCAR-3 ovarian)
COc1cc(/C=N/NC(=O)c2cnn3c2NC(c2ccccc2)C3)ccc1OC1CCCC1 (stereo not given),18.6%,44.9%,46.1%,33.1%,60.2%,35.6%,32.2%,24.3%,41.6%,35.2%,17.9%,49.1%,59.7%,44.6%,42.6%,-18% (active),14%,–
COc1ccc(/C=N/OCC(O)CNCc2ccccc2)cc1OC1CCCC1 (stereo not given),115%,93.1%,99.9%,69.2%,103%,99.6%,84%,113%,101%,87%,98.3%,104%,101%,91.2%,95.7%,111%,104%,104%
O=C(N/N=C/c1ccc(OC(F)F)c(OC2CCCC2)c1)c1cnn2c1NC(c1ccccc1)C2 (stereo not given),90.7%,91.5%,87.1%,65.1%,91.9%,82.3%,62.6%,78.7%,54.7%,37.4%,73.9%,90.4%,93.7%,61.3%,83.4%,69.2%,72.8%,78.9%
COC(=O)c1c2c(c(C)[n+]([O-])c1C)C(=O)C(NCc1ccc(O)cc1)=CC2=O,-12.5% (active),-34.5% (active),-89.9% (active),6.95% (active),74.1%,8.06% (active),7.36% (active),6.08% (active),-1.35% (active),11.1%,-2.15% (active),5.26% (active),-17% (active),–,-45% (active),-22.5% (active),-6.46% (active),-33.1% (active)
